In PubChem BioAssay (Tox21):
Inconclusive results are not listed. Active and inactive are the calls of the source. Unless noted, calls follow the shape of the dose curve; as a rule, active = well fitted curve in the direction sought with a large enough effect in the repeat runs; inconclusive = weak or mixed curves; inactive = no such curve, though single readings can be large; an effect the other way counts as inactive or inconclusive.

Legend:
[1] = qHTS assay to identify small molecule antagonists of the thyroid receptor (TR) signaling pathway - cell viability counter screen (AID 743064); also: nearly all actives have a fitted effect of over 50% in size
Summary of the method: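 Fluorescence from CellTiter-Fluor, added after 23.5 h exposure at 37 °C, reported viability of GH3.TRE-Luc cells co-treated with compound and 1 nM T3. Measured in the same wells as the luciferase TR readout.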

[2] = system: thyroid hormone receptor (rat, GH3 cells); test: qHTS assay to identify small molecule agonists of the thyroid receptor (TR) signaling pathway (AID 743066; calls by dose curve)
[3] = qHTS assay to identify small molecule antagonists of the estrogen receptor alpha (ER-alpha) signaling pathway - cell viability counter screen (AID 743074; calls by dose curve;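 also: HEK293 cells carrying ER-alpha-UAS-bla reporter stimulated with 17beta-estradiol; nearly all actives have a fitted effect of over 45% in size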)
Aromatase (Homo sapiens) = Aromatase (Homo sapiens) (UniProt P11511); test: qHTS assay to identify aromatase inhibitors (AID 743083); also: nearly all actives have a fitted effect of over 55% in size; also: potency is read from the fitted curve at half-maximal effect
Sequence of Aromatase (Homo sapiens) (P11511 whole entry, looked up): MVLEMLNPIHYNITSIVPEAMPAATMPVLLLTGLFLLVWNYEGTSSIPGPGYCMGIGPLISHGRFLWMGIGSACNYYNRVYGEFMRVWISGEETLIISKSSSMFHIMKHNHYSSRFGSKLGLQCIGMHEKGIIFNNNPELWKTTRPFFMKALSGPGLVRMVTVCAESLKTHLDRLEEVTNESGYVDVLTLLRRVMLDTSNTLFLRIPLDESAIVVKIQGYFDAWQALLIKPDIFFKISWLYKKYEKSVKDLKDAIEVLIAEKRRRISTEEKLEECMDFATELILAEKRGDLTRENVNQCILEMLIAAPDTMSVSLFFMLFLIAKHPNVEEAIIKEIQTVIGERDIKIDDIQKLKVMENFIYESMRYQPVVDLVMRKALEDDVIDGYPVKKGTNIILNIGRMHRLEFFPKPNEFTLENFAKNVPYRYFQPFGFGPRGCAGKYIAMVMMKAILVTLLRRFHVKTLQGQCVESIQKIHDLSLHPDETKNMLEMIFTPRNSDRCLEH

[4] = qHTS assay to identify small molecule that activate the aryl hydrocarbon receptor (AhR) signaling pathway - cell viability counter screen (AID 743086); also: nearly all actives have a fitted effect of over 45% in size; also: potency is read from the fitted curve at half-maximal effect
Summary of the method: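 HepG2-AhR-luc (HG2L7.5c1) cells, 4000/well, treated 24 h at 37 C with compound; viability measured as CellTiter-Fluor fluorescence after 30 min in the same wells as the luciferase read.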

[5] = biological target: Peroxisome proliferator-activated receptor gamma (Homo sapiens) (UniProt P37231); test: qHTS assay to identify small molecule agonists of the peroxisome proliferator-activated receptor gamma (PPARg) signaling pathway (AID 743094; active = well fitted activation curve with a large enough effect in the signal ratio in the repeat runs, not every such curve was filed as active; the % refers to the signal ratio)
Sequence of Peroxisome proliferator-activated receptor gamma (Homo sapiens) (P37231 whole entry, looked up): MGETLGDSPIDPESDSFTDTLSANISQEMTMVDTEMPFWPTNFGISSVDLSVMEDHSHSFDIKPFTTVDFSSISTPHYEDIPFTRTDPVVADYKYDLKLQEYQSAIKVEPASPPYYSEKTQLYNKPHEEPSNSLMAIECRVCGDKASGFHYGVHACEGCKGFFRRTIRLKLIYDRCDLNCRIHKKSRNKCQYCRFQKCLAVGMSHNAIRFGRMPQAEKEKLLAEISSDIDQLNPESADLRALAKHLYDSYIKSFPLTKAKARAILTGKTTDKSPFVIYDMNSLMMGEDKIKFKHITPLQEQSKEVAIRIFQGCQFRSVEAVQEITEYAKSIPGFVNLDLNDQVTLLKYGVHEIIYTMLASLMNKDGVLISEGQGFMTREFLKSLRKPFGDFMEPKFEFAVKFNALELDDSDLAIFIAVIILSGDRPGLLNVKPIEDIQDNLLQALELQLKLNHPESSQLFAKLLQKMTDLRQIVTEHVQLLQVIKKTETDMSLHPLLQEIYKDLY
Summary of the method: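 Stably transfected HEK293H cells (GeneBLAzer PPARg UAS-bla) were incubated with test substances for 17 h at 37C after a 5 h pre-incubation; beta-lactamase activity was then detected by FRET substrate fluorescence.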

[6] = biological target: Estrogen receptor (Homo sapiens) (UniProt P03372); test: qHTS assay to identify small molecule agonists of the estrogen receptor alpha (ER-alpha) signaling pathway using the BG1 cell line (AID 743079); also: nearly all actives have a fitted effect of over 20% in size; also: potency is read from the fitted curve at half-maximal effect
Sequence of Estrogen receptor (Homo sapiens) (P03372 whole entry, looked up): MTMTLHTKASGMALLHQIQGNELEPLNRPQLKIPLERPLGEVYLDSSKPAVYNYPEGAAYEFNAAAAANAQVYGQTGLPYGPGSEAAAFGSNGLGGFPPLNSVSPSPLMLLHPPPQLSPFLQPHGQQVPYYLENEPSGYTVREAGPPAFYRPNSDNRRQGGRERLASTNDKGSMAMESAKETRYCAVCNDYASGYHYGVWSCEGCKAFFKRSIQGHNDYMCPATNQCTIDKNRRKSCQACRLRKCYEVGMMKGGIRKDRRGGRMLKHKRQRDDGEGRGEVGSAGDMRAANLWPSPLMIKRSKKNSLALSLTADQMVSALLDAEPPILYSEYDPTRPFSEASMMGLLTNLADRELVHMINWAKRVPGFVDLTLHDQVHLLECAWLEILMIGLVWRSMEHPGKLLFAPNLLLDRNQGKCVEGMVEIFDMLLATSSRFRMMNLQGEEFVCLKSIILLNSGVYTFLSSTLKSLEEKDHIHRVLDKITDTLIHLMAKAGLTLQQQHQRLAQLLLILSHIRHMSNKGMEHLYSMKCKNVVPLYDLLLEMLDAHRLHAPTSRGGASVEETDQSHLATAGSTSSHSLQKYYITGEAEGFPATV

[7] = qHTS assay to identify small molecule antagonists of the estrogen receptor alpha (ER-alpha) signaling pathway using the BG1 cell line - cell viability counter screen (AID 743081);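 also: compound given together with 17beta-estradiol as the ER stimulus; series mostly up to about 70 µM; nearly all actives have a fitted effect of over 45% in size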
[8] = qHTS assay to identify aromatase inhibitors - cell viability counter screen (AID 743084);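 also: cells stimulated with testosterone during compound exposure; nearly all actives have a fitted effect of over 55% in size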
[9] = biological target: Aryl hydrocarbon receptor (Homo sapiens) (UniProt P35869); test: qHTS assay to identify small molecule that activate the aryl hydrocarbon receptor (AhR) signaling pathway (AID 743085); also: nearly all actives have a fitted effect of over 15% in size; also: potency is read from the fitted curve at half-maximal effect;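 as to activation: HG2L7.5c1 human HepG2 liver cells with stably integrated DRE-driven firefly reporter; series mostly up to about 70 µM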
Sequence of Aryl hydrocarbon receptor (Homo sapiens) (P35869 whole entry, looked up): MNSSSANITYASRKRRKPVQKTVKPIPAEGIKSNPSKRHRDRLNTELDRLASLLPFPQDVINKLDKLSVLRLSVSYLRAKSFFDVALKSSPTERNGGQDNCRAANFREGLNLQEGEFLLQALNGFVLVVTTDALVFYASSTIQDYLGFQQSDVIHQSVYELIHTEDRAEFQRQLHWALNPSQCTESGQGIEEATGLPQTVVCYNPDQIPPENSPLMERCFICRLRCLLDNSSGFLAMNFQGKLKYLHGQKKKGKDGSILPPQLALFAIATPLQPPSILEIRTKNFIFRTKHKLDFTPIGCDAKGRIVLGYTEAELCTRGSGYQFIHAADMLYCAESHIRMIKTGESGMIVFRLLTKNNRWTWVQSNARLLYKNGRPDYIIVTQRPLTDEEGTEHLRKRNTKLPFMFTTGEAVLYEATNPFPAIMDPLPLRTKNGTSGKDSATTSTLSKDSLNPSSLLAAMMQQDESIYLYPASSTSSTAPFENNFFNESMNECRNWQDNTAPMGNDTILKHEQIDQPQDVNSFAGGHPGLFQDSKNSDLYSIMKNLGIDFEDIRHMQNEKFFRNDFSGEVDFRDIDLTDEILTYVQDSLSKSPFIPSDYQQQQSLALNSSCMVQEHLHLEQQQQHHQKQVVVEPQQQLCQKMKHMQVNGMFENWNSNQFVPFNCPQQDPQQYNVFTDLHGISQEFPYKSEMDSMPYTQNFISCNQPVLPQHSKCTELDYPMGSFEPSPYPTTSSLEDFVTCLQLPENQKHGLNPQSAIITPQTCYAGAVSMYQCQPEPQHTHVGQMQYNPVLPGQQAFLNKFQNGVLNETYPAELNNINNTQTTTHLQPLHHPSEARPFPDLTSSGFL
Summary of the method: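 Cell line HG2L7.5c1 (human hepatoma, 20× DRE-luc). Plated, 5 h 37C, compound/DMSO added, 24 h 37C. CellTiter-Fluor 30 min 37C → fluorescence; then ONE-Glo 30 min RT → luminescence.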

[10] = qHTS assay to identify small molecule antagonists of the peroxisome proliferator-activated receptor gamma (PPARg) signaling pathway - cell viability counter screen (AID 743194); also: nearly all actives have a fitted effect of over 55% in size; also: potency is read from the fitted curve at half-maximal effect
Summary of the method: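 Cytotoxicity counter screen in PPARg-bla HEK293H cells, same wells as reporter assay. Compounds plus 50 nM rosiglitazone (final) for 17 h at 37 C, then viability read by CellTiter-Glo luminescence.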

[11] = qHTS assay for small molecule activators of the heat shock response signaling pathway - cell viability counter screen (AID 743209); also: nearly all actives have a fitted effect of over 50% in size; also: potency is read from the fitted curve at half-maximal effect
Summary of the method: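 Quantitative HTS format, Tox21 10K library. HeLa cells carrying an HSE-driven beta-lactamase reporter were treated 5 h at 37 C, then assessed for viability by CellTiter-Glo luminescence.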

[12] = qHTS assay to identify small molecule agonists of the peroxisome proliferator-activated receptor delta (PPARd) signaling pathway - cell viability counter screen (AID 743211); also: nearly all actives have a fitted effect of over 55% in size; also: potency is read from the fitted curve at half-maximal effect
Summary of the method: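 HEK293H PPARd-bla, 3000 cells/well; 5 h preincubation 37C/5% CO2; cpd in DMSO, 17 h 37C; B/G FRET substrate 2 h RT; CellTiter-Glo 30 min RT, luminescence.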

[13] = qHTS assay to identify small molecule antagonists of the thyroid receptor (TR) signaling pathway (AID 743065); also: nearly all actives have a fitted effect of over 55% in size; also: potency is read from the fitted curve at half-maximal effect
Summary of the method: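 GH3.TRE-Luc rat pituitary cells (two TREs driving luciferase) were dosed with compound, then stimulated with 1 nM T3 (final) for 23.5 h at 37 C. ONE-Glo luminescence was the read-out, with CellTiter-Fluor fluorescence as the cytotoxicity counter-screen.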

[14] = biological target: Estrogen receptor (Homo sapiens) (UniProt P03372); test: qHTS assay to identify small molecule agonists of the estrogen receptor alpha (ER-alpha) signaling pathway (AID 743075; calls by dose curve;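 also: HEK293 GripTite cells with ER-alpha and UAS-driven beta-lactamase reporter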)
[15] = qHTS assay to identify small molecule antagonists of the estrogen receptor alpha (ER-alpha) signaling pathway using the BG1 cell line (AID 743080; calls by dose curve;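 also: BG1 cells stimulated with 17beta-estradiol alongside compound; series mostly up to about 70 µM; nearly all actives have a fitted effect of over 25% in size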)
Summary of the method: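 Quantitative HTS on the Tox21 10K library: BG1 cells with endogenous ER-alpha and ERE-luciferase reporter, 17beta-estradiol stimulation, 21.5 h compound exposure, luminescence endpoint with parallel fluorescence cytotoxicity counter-read.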

[16] = biological target: Peroxisome proliferator-activated receptor gamma (Homo sapiens) (UniProt P37231); test: qHTS assay to identify small molecule antagonists of the peroxisome proliferator-activated receptor gamma (PPARg) signaling pathway (AID 743191; calls by dose curve; also: series mostly up to about 63 µM; nearly all actives have a fitted effect of over 30% in size)
Summary of the method: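 GeneBLAzer PPARg UAS-bla HEK293H cells, 5 h post-plating, exposed to compounds 17 h at 37C. LiveBLAzer B/G FRET substrate added for 1 h at room temperature; beta-lactamase reporter read by fluorescence intensity.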

[17] = qHTS assay for small molecule activators of the heat shock response signaling pathway (AID 743210; active = well fitted activation curve with a large enough effect in the signal ratio in the repeat runs, with a control signal flat, not every such curve was filed as active; the % refers to the signal ratio;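 also: HeLa cells with beta-lactamase reporter driven by heat shock elements; series mostly up to about 63 µM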)
Summary of the method: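 Quantitative high-throughput format using an engineered HeLa line in which heat shock response elements drive beta-lactamase; after 5 h with compound, cells received a B/G FRET substrate and fluorescence was read.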

[18] = biological target: Estrogen receptor (Homo sapiens) (UniProt P03372); test: qHTS assay to identify small molecule antagonists of the estrogen receptor alpha (ER-alpha) signaling pathway (AID 743069; active = well fitted curve in the direction sought with a large enough effect in the signal ratio in the repeat runs, not every such curve was filed as active; the % refers to the signal ratio)
Summary of the method: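 Reporter cells (ER-alpha-bla, HEK293 background) are conditioned overnight in stripped-serum medium (2% charcoal-stripped FBS). Compound and 17beta-estradiol exposure runs 18 hr at 37C, 5% CO2.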

Measured: Potency

COc1cc2c(c(OC)c1OC)-c1c(cc3c(c1OC)OCO3)C[C@@H](C)[C@](C)(O)C2
active: [4] 29.8 µM
inactive: [1] | [2] | [3] | Aromatase (Homo sapiens) | [5]

CCCCC[C@H](O)/C=C/[C@@H]1[C@@H](C/C=C\CCCC(=O)O)[C@@H](O)C[C@H]1O
active: [6] 29.8 µM
inactive: [1] | [3] | [7] | Aromatase (Homo sapiens) | [8] | [9] | [4] | [5]

CCCCCCCCCCCCN1CCCC1=O
active: [10] 54.9 µM | [11] 21.9 µM | [12] 54.9 µM
inactive: [2] | [7] | Aromatase (Homo sapiens) | [8] | [4] | [5]

COc1ccc2ccccc2c1
inactive: [13] | [2] | Aromatase (Homo sapiens)

CC(=O)N(C)C
inactive: [9]

CCN(CC)CCNC(=O)c1ccc(NS(C)(=O)=O)cc1
inactive: Aromatase (Homo sapiens) | [8] | [9] | [4] | [5]

Oc1ccc(Cl)cc1C1CCCC1
not listed: [1] | Aromatase (Homo sapiens) | [6] | [9] | [13] | [18]
inactive: all other assays above

c1ccc(-c2ccc(C(c3ccccc3)n3ccnc3)cc2)cc1 (centres undefined)
active: Aromatase (Homo sapiens) 0.75 µM | [9] 1.06 µM | [12] 29.8 µM
inactive: [3] | [6] | [7] | [8] | [4] | [5]

CN1[C@@H](CC(=O)c2ccccc2)CCC[C@H]1C[C@H](O)c1ccccc1
inactive: [2] | [18] | [3] | [14] | [6] | [15] | Aromatase (Homo sapiens) | [9] | [4] | [5]

Cc1cn([C@H]2C[C@H](O)[C@@H](CO)O2)c(=O)[nH]c1=O
not listed: [1] | [2] | [10] | [11] | [12] | [13] | [16] | [17]
inactive: all other assays above

CO/N=C(\C(=O)N[C@@H]1C(=O)N2C(C(=O)O)=C(CSc3cnns3)CS[C@H]12)c1csc(N)n1
not listed: [1] | [2] | [10] | [11] | [12] | [13] | [16] | [17]
inactive: all other assays above

CC/C(=C(/CC)c1ccc(OP(=O)(O)O)cc1)c1ccc(OP(=O)(O)O)cc1
inactive: [13] | [2] | [7] | Aromatase (Homo sapiens) | [8] | [9] | [4] | [5]

C=CC[N@@+]12CC[C@@]34c5ccccc5N5/C=C6/[C@H]7C[C@H]8[C@@]9(CC[N@@+]8(CC=C)C/C7=C/CO)c7ccccc7N(/C=C(/[C@@H](C[C@@H]31)/C(=C\CO)C2)[C@H]54)[C@@H]69
inactive: [13] | [2] | [3] | Aromatase (Homo sapiens) | [8] | [9] | [4] | [5]

C=C1[C@H](CO)[C@@H](O)C[C@@H]1n1cnc2c(=O)[nH]c(N)nc21
inactive: [3] | [7] | Aromatase (Homo sapiens) | [8] | [9] | [4] | [5]

CC[C@H](C)C(=O)O[C@H]1CCC=C2C=C[C@H](C)[C@H](CC[C@@H]3C[C@@H](O)CC(=O)O3)[C@H]21
inactive: [2] | [3] | [14] | [6] | [7] | [8] | [9] | [4] | [5]

O=C(CCN1CCC(c2ccccc2)C1)c1ccc2c(c1)OCCO2 (centres undefined)
active: [13] 26.6 µM | [11] 13.3 µM
not listed: [1] | [2] | Aromatase (Homo sapiens) | [8] | [16] | [17]
inactive: all other assays above

CC(C)CCC[C@@H](C)[C@H]1CC[C@H]2[C@@H]3CC[C@@H]4C[C@H](O)CC[C@]4(C)[C@H]3CC[C@]12C
not listed: [1] | [9] | [10] | [11] | [12] | [13] | [16] | [17]
inactive: all other assays above

CCCCCCCCCCCCCCCCCCOCC(COP(=O)([O-])OCC[N+](C)(C)C)OC (centres undefined)
not listed: [1] | [10] | [11] | [12] | [13] | [15] | [16] | [17]
inactive: all other assays above
